Test results published in PubChem BioAssay (Tox21).
Records with an inconclusive call do not appear. Entries that show only a call come without a potency. A number with no mark means an inactive call. The source made the active and inactive calls. Calls follow the shape of the full dose curve.

Molecular target: Acetylcholinesterase (Homo sapiens) (UniProt P22303)
Assay: Acetylcholinesterase (AChE) small molecule antagonists: fluorescence cell-based qHTS assay (AID 1347398); also: nearly all actives have a fitted effect of over 50% in size
Conditions: SH-SY5Y cells; Potency: AChE activity; outcome: AChE activity; series mostly up to 115 µM
Description: National Center for Advancing Translational Sciences [NCATS]
Division of Preclinical Innovation [DPI]
U.S. Environmental Protection Agency [EPA]
National Institutes of Environmental Health Sciences [NIEHS]
National Toxicology Program [NTP]
U.S. Food and Drug Administration [FDA]
Acetylcholinesterase (AChE) is the primary cholinesterase in the body that hydrolyzes a key neurotransmitter, acetylcholine. Inhibition of AChE activity can lead to neurotoxicity. Known inhibitors of AChE include organophosphorous pesticides (OP), chemical warfare agents, drugs, and various phytochemicals.
A homogenous cell-based assay using Amplitetrade mark Fluorimetric Acetylcholinesterase Assay Kit *Green Fluorescence* (AAT Bioquest, Sunnyvale, CA) was used to evaluate the chemicals in the Tox21 10K library that inhibit AChE activity. The assay uses Thiolite Green to quantify the thiocholine produced from the hydrolysis of acetylthiocholine by AChE from the SH-SY5Y cells. AChE can hydrolyze acetylthiocholine to create thiocholine. Thiolite Green is fluorescent when reacting with thiocholine. It has spectral properties similar to those of fluorescein. The fluorescence intensity of Thiolite Green is used to measure AChE activity. Its signal can be easily read by a fluorescence microplate reader at Ex/Em = 490/520 nm.
Tox21 Assay Protocol Summary:
For cell-based AChE assay, 2,000 SH-SY5Y cells in 4 uL/well were dispensed into black, clear-bottom 1536-well plates using a Multidrop Combi (Thermo Scientific) dispenser. The assay plates were incubated overnight at 37 C to allow cells to attach to the wells, followed by the transfer of 23 nL compound or DMSO (vehicle control) by a Pintool station (Wako Automation, CA). The plates were incubated for 30 min at 37 C and 5% CO2, followed by the addition of 4 uL of detection cocktail solution (ThioliteGreen, acetylthiocholine) into each well using Flying Reagent Dispenser (Beckman Coulter, CA) and then following 40 min incubation at room temperature. Fluorescent intensity (Ex/Em = 490/520 nm) was measured using an Envision plate reader (PerkinElmer, MA).
Potency is read from the fitted curve at half-maximal effect.

Acetylcholinesterase (Homo sapiens), sequence (P22303 whole entry, looked up): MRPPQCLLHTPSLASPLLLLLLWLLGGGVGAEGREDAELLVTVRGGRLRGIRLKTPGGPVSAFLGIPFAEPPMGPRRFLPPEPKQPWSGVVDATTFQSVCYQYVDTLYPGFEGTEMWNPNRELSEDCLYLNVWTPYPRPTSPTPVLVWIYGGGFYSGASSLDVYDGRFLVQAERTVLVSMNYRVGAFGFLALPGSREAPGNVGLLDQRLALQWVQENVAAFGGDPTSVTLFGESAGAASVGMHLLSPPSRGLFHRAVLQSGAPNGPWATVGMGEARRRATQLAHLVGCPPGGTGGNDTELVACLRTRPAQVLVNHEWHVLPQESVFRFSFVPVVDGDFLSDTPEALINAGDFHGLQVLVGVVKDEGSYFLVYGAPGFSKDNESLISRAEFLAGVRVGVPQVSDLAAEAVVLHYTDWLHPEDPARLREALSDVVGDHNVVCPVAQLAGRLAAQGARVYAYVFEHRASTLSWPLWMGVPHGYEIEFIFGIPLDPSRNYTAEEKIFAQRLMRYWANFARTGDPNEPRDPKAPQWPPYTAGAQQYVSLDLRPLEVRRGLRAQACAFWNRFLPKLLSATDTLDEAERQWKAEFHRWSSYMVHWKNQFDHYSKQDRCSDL

Compound | Potency | activity change, negative = inhibition
O=C1CCCCCCCCCCCCCCCO1 | inactive | 
CC(=O)OCC(CCn1cnc2cnc(N)nc21)COC(C)=O | inactive | 
CS(C)=O | inactive | 
O=C(O)CCCc1ccccc1 | inactive | 
COC(OC)(C(=O)c1ccccc1)c1ccccc1 | inactive | 
CCCCN1C(=O)[C@@H]([C@H](O)C2CCCCC2)NC(=O)C12CCN(Cc1ccc(Oc3ccc(C(=O)O)cc3)cc1)CC2 | inactive | 
CCCC(CC)CCCCCCCN (stereo not given) | inactive | 
COc1cc(OC)nc(NC(=O)NS(=O)(=O)Nc2ccccc2C(=O)N(C)C)n1 | inactive | 
CNC(=S)NC | inactive | 
CCCN(CCC)CCc1cccc2c1CC(=O)N2 | inactive | 
O=C(O)C(O)[C@H](O)[C@@H](O)[C@H](O)[C@H](O)CO (stereo not given in full) | inactive | 
CCCC(=O)O[C@]1(C(=O)COC(=O)CC)CC[C@H]2[C@@H]3CCC4=CC(=O)CC[C@]4(C)[C@H]3[C@@H](O)C[C@@]21C |  | 1.87% [at 23.8 µM]
CCCCOC(=O)[C@@H](C)Oc1ccc(Oc2ccc(C(F)(F)F)cn2)cc1 | inactive | 
CO[C@@H]1COCC[C@@H]1N[C@@H]1CC[C@@](C(=O)N2CCc3ncc(C(F)(F)F)cc3C2)(C(C)C)C1 | inactive | 
CC(=O)O[C@H]1C[C@@H]2CC[C@@H]3[C@H](CC[C@@]4(C)[C@H]3C[C@H]([N+]3(C)CCCCC3)[C@@H]4OC(C)=O)[C@@]2(C)C[C@@H]1N1CCCCC1 | 6.92 µM (active) | 
COc1ccc2nc(NC(=O)Nc3ccccc3)sc2c1 | inactive | 
CNC(C)=O | inactive | 
O=C(CCS)OCC(COC(=O)CCS)(COC(=O)CCS)COC(=O)CCS | inactive | 
CCNC(=O)C1CC(C)CCC1C(C)C (stereo not given) | inactive | 
CCCCC/C=C\CCC=O | inactive | 

Compound | Potency | activity change, negative = inhibition
CCCCCCOC(=O)CC(CC(=O)OCCCCCC)(OC(=O)CCC)C(=O)OCCCCCC | inactive | 
C=C(C)C(=O)OCCCC | inactive | 
CC(C)(O)C(=O)O | inactive | 
O=C(c1ccccc1)C1CCCCC1 | inactive | 
CC(C)C(=O)OCC(C)(C)C(O)C(C)C (stereo not given) | inactive | 
C1=CCC2CC=CC2C1 (stereo not given) | inactive | 
CCc1cc(Cc2cc(CC)c(N)c(CC)c2)cc(CC)c1N | inactive | 
FC1(F)C(F)(F)C(F)(F)C2(F)C(F)(C1(F)F)C(F)(F)C(F)(F)C1(F)C(F)(F)C(F)(F)C(F)(F)C(F)(F)C12F (stereo not given) | inactive | 
CC/C=C/CCCCCCCCCCOC(C)=O | inactive | 
OCCCc1cccnc1 | inactive | 
[O]=[Mo](=[O])=[O] |  | 0.826% [at 23.8 µM]
COc1ccc2cc(CCC(C)=O)ccc2c1 | inactive | 
Nc1cccnc1N | inactive | 
CC(C)NCCCC1(C(N)=O)c2ccccc2-c2ccccc21 | inactive | 
c1ccc(CCCc2ccccn2)cc1 | inactive | 
COC(=O)C1=C(C)NC(C)=C(C(=O)OCCN2CCN(C(c3ccccc3)c3ccccc3)CC2)C1c1cccc([N+](=O)[O-])c1 (stereo not given) | inactive | 
Cc1cc(C(C#N)c2ccc(Cl)cc2)c(Cl)cc1NC(=O)c1cc(I)cc(I)c1O (stereo not given) | inactive | 
CCOc1ccc2ccccc2c1C(=O)N[C@@H]1C(=O)N2[C@@H]1SC(C)(C)[C@@H]2C(=O)O | inactive | 
Cc1cc(C)c(C=O)c(C)c1 | inactive | 
O=C(Nc1ccc(Cl)c(Cl)c1)c1cc(Cl)cc(Cl)c1O | inactive | 
